The nature of assay [1]: compounds binding Alexa647 anti-His antibody – biochemical, small-molecule microarray, 635 nm fluorescence, artefact control for SMM control protein annotation, primary screen (AID 1128).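 Also: score merges feature fluorescence with signal-to-noise for each printed compound spot.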 Conditions: higher = more signal.
Assay [2] deals with Human papillomavirus type 1a E7 protein (residues 1-88). The experiment in a line: HPV1a E7 small-molecule binders, primary screen, biochemical, small-molecule microarray, residues 1-88, 635 nm (AID 1129). Conditions: small-molecule microarray binding, fluorescence 635 nm; higher = more signal.
The target in assay [3] is Focal adhesion kinase 1 (Homo sapiens) (UniProt Q05397). The experiment in a line: PTK2 protein binding on printed compound slides – biochemical, small-molecule microarray, 635/667 nm fluorescence, BSA, DTT, primary screen (AID 1130).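 Also: composite of spot emission at 667 nm and signal to noise over triplicate slides.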 To be noted: 635 nm fluorescence, higher = more signal.
The subject of assay [4] is Fibrinogen (Alexa647-labelled). The experiment in a line: Alexa647-fibrinogen binding to printed small molecules – biochemical, small-molecule microarray, 635/667 nm fluorescence, artefact control for SMM control-protein annotation, profiling panel (AID 1131).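 Also: z-score merges 667 nm fluorescence with per-spot signal-to-noise over triplicate slides.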 To be noted: fibrinogen-A647 binding fluorescence, higher = more signal.
In assay [5] the target is Follistatin (Homo sapiens) (UniProt P19883). The experiment in a line: FST protein binding to printed compounds – biochemical, small-molecule microarray, 635/667 nm fluorescence, primary screen (AID 1132). To be noted: 635 nm fluorescence, higher = more signal.
For assay [6], the target named is Fibroblast growth factor 2 (Homo sapiens) (UniProt P09038). The experiment in a line: basic fibroblast growth factor binding to printed compounds – biochemical, small-molecule microarray, 635/667 nm fluorescence, primary screen (AID 1133). To be noted: FGF2, fluorescence 635/667, higher = more signal.
A short description of assay [7]: JC-1 mitochondrial potential readout, lung cancer cells – cell-based, A549, JC-1 fluorescence, basal, 24 h, 100 nL, profiling panel (AID 1138).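 Also: A549 lung adenocarcinoma cells under basal conditions with no added stimulus; test concentration not given here.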 To be noted: higher = more signal.
In a further assay the test system is Lefty1. The experiment in a line: Lefty1 protein binding to printed compounds – biochemical, small-molecule microarray, 635/667 nm fluorescence, primary screen (AID 1139). To be noted: fluorescence 635/667, higher = more signal.
The test system of assay [8] is wheat germ agglutinin (Triticum aestivum), Alexa647-labelled. The experiment in a line: Alexa647-WGA lectin binding to printed small molecules – biochemical, small-molecule microarray, 635/667 nm fluorescence, artefact control for SMM control-protein annotation, profiling panel (AID 1140).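 Also: score merges 667 nm feature emission with signal to noise over triplicate slides.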 Conditions: WGA-A647 binding, 635 nm fluorescence, higher = more signal.
Assay [9] concerns the target Luciferin 4-monooxygenase (Photinus pyralis) (UniProt P08659). The experiment in a line: inhibition of purified Photinus pyralis luciferase – biochemical, luminescence, purified enzyme, 2006 set, primary screen (AID 1141).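 Also: cell-free assay with purified firefly luciferase at 100 ng per well in PBS; test concentration not given here.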 Conditions: purified firefly luciferase, SteadyGlo luminescence, 30 min; higher = more signal, called active from +8 up or from −8 down.

Each structure is given as a SMILES string. Activity calls are given as the source filed them.

The values below come from PubChem BioAssay.

Sequence of Fibroblast growth factor 2 (Homo sapiens) (P09038 whole entry, looked up): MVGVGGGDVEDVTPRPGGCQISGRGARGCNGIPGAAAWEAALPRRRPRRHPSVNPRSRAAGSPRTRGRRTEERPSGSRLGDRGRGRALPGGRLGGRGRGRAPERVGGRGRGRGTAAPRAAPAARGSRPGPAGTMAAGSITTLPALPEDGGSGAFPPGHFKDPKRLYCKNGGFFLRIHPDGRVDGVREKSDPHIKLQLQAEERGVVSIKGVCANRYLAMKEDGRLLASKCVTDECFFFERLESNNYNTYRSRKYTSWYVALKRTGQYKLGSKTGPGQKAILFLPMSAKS
Sequence of Luciferin 4-monooxygenase (Photinus pyralis) (P08659 whole entry, looked up): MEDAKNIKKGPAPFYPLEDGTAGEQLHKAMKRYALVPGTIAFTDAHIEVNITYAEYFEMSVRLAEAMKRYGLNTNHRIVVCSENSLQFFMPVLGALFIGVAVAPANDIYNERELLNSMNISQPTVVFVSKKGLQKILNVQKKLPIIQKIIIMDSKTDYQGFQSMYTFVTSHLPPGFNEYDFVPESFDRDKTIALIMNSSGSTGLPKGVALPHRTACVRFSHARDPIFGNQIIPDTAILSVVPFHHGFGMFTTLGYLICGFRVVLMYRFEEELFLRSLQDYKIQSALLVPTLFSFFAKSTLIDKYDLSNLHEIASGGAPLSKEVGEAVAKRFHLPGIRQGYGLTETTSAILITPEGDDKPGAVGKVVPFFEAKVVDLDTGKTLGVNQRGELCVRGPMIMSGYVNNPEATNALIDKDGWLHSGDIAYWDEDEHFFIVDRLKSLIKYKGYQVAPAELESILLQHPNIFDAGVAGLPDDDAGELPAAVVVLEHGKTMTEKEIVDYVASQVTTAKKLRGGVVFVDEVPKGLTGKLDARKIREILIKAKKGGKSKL
Sequence of Focal adhesion kinase 1 (Homo sapiens) (Q05397 whole entry, looked up): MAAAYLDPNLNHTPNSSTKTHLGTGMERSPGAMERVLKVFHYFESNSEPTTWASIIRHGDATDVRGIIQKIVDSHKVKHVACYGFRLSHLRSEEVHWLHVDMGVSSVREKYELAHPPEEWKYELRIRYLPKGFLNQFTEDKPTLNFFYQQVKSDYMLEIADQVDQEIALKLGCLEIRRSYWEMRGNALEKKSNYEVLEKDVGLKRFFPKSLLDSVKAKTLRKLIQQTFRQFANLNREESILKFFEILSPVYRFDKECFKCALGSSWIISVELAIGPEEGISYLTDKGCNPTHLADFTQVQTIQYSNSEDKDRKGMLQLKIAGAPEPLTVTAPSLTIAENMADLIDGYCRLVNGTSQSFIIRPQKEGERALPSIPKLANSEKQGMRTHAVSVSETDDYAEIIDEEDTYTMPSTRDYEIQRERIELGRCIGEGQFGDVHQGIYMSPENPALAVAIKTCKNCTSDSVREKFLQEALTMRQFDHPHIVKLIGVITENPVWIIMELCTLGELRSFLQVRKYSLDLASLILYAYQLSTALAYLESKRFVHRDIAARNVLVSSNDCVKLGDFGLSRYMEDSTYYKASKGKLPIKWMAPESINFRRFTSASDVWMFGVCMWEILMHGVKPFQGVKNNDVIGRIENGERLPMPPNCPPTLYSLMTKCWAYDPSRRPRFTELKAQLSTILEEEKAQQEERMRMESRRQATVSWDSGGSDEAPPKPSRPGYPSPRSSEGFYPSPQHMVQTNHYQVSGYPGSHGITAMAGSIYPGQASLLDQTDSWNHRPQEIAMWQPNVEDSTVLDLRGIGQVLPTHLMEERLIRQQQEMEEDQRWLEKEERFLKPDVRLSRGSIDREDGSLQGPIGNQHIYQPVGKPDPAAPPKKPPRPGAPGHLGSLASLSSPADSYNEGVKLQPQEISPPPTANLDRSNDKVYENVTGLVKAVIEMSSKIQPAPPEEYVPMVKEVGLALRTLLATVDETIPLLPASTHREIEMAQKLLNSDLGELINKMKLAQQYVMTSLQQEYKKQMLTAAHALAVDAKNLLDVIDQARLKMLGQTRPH
Sequence of Follistatin (Homo sapiens) (P19883 whole entry, looked up): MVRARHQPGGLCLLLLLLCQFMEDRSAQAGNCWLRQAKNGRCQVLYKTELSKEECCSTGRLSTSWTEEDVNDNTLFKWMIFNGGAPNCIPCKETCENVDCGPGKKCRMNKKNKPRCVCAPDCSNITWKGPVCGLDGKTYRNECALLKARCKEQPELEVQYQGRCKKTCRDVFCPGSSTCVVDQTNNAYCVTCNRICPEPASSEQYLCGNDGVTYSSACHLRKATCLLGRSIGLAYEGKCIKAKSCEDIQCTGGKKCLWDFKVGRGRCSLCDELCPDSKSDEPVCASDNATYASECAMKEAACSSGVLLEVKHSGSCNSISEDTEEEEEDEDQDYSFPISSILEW

Take `O=C1[C@H]2[C@H]3[C@H](O)[C@H](O)CC(=NOC[C@@H](O)COCc4ccco4)[C@@H]3CC[C@H]2C(=O)N1C1CCCCC1`: the composite z-score in [1] was 0.0182; in assay [2], -0.244; in assay [3] it was -0.569; in assay [4], -0.811; in assay [5] it was 1.22; in assay [6], 1.37. The composite z-score with Lefty1 was 1.58; in assay [8], -0.284. Besides, the z-score in assay [7] was -0.144; in [9] it was 0.0055 (inactive).
In the case of `CCOC(=O)[C@H](Cc1ccccc1)NC(=O)CCC1CC(OC(=O)NCc2cccc3ccccc23)CC2(CCCC(COC(=O)NCC3CCCCC3)O2)O1` (stereo not given in full), the composite z-score in [1] was determined as 1.05; in assay [2], 1.06; in assay [3], 0.289; in assay [4], 0.923; in [5], 0.421; in [6] it was 0.754. Further, the composite z-score was 0.826 in the assay with Lefty1 and -0.264 in assay [8]. Besides, the z-score in assay [7] was 0.624; in [9], 0.632 (inactive).
As to `C[C@]12CCC3c4ccc(OCC5CO5)cc4CCC3C1CC[C@@H]2O` (stereo not given in full), the composite z-score in assay [1] is 1.19; in [2], 1.14; in assay [3], 0.492; in assay [4] it was 1; in [5], 0.137; in assay [6], -0.2. Also, the composite z-score is -0.005 with Lefty1 and 1.05 in assay [8]. Also, the z-score in [7] was 4.51; in assay [9] it was -0.466 (inactive).
With `O=C1C[C@@H](O)[C@@H](O)[C@@H]2[C@@H]3C(=O)N(Cc4ccccc4)C(=O)[C@@H]3CC[C@H]12`, the composite z-score in [1] is 0.0747; in [2], 0.467; in assay [3] it was 0.141; in [4] it was 0.872; in [5], 0.967; in assay [6] it was 0.347. Also, the composite z-score in the assay on Lefty1 is 0.329; in [8], 0.565. In addition, the z-score in assay [7] was -0.579; in assay [9], 0.675 (inactive).
Consider `O=C1C=C[C@@H](O)[C@@H]2[C@@H]3C(=O)N(Cc4ccc5c(c4)OCO5)C(=O)[C@@H]3CC[C@@H]12`, for which the composite z-score in [1] was 0.314; in [2] it was 0.867; in assay [3], 0.185; in assay [4], 0.546; in assay [5] it was 0.382; in assay [6], 0.569. Also, the composite z-score in the assay with Lefty1 amounted to 0.585; in assay [8], 0.0599. Moreover, the z-score was -0.635 in assay [7] and -0.276 (inactive) in [9].
`CCc1cc2c(nc1CC)CCN(CCC(C)=NOCC[C@@H]1C=C[C@H](OC(C)=O)[C@@H](COC(C)=O)O1)C2`: the composite z-score in [1] was 0.345; in assay [2] it was -0.19; in [3] it was 0.174; in assay [4], -0.0226; in [5], 0.823; in assay [6], 0.273. Besides, the figures for the composite z-score (in the assay on Lefty1; in [8]) were 1.18 and 0.0479, respectively. Besides, the z-score in [7] was 0.677; in assay [9], 0.855 (inactive).
Regarding `COC(=O)C(C(=O)OC)C1CCCC(=O)C1` (stereo not given), the composite z-score was found to be 0.252 in assay [1]; 0.433 in assay [2]; 0.193 in assay [3]; 0.372 in [4]; 0.326 in assay [5]; 0.692 in assay [6]. Besides, the results for the composite z-score (with Lefty1; in assay [8]) were 0.804 and 0.173, respectively. For the same molecule, the values for the z-score in [7] and in assay [9] were -1.13 and 0.138 (inactive), respectively.
Turning to `CC(CCC(=O)OC[C@H]1O[C@H](C#Cc2ccccc2)C=C[C@@H]1Oc1ccc(C)cc1)=NOC(C)CN1CCCCc2nc(C)c(C)cc21` (stereo not given in full), the composite z-score was -0.578 in assay [1]; 0.203 in [2]; 0.603 in assay [3]; -0.626 in assay [4]; -0.463 in assay [5]; -0.426 in [6]. Further, the composite z-score with Lefty1 was -0.034; in [8] it was 0.222. In addition, the z-score in assay [7] was 0.856; in assay [9], 1.08 (inactive).
Consider `CC(C)CON=C1C[C@@H](O)[C@@H](O)[C@@H]2[C@@H]3C(=O)N(Cc4ccccc4)C(=O)[C@@H]3CC[C@H]12`, for which the composite z-score in assay [1] was 0.247; in assay [2] it was 0.502; in assay [3] it was 0.052; in assay [4], 0.666; in [5] it was 0.363; in [6], 0.474. Also, the composite z-score in the assay on Lefty1 worked out at 0.669; in assay [8], 0.134. Also, the z-score in [7] is -1.03; in [9], 1.14 (inactive).
Turning to `CCOC(=O)[C@H](Cc1ccccc1)NC(=O)CCC1CC(OC(=O)NCCc2ccc(F)cc2)CC2(CCCC(COC(=O)NCc3cccc(C(F)(F)F)c3)O2)O1` (stereo not given in full), the composite z-score in assay [1] was 0.554; in assay [2], 1.16; in [3] it was 0.31; in assay [4], 0.943; in [5] it was 0.787; in [6], 0.696. In addition, the figures for the composite z-score (in the assay on Lefty1; in assay [8]) were 1.64 and 0.502, respectively. For the same molecule, the figures for the z-score in assay [7] and in assay [9] were 0.578 and 0.871 (inactive), respectively.
Consider `C[C@@H](c1ccccc1)N1C(=O)[C@H]2[C@H]3[C@H](O)[C@H](O)CC(=NOCc4ccccc4)[C@@H]3CC[C@H]2C1=O`, for which the composite z-score is 0.151 in assay [1]; -0.513 in assay [2]; 0.0826 in [3]; 0.0844 in [4]; -0.7 in [5]; -0.0815 in [6]. In addition, the composite z-score was -0.684 with Lefty1 and 0.32 in [8]. Moreover, the z-score in assay [7] was -0.781; in assay [9], 0.747 (inactive).
